Laboratory results reported in the supplement of paper PMC6607015.
Structures can show the parent of a compound that is named as a salt.

Tests used:
Conditions in all cases: compound concentration in added solution (µM; 5 µl added to 20 µl cells): 10; 18 h
A431 [1] = assay: LBPA endosome anti-LBPA integrated intensity (sum per cell), Z-score; higher = more LBPA staining
In short: (§1)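 HeLa MZ or A431 cells (3,500/well in 20 µl) were seeded onto 5 µl of 10 µM compound solution in duplicate 384-well imaging plates, incubated 18 h, then fixed in 4% PFA. Cells were stained with 6C4 anti-LBPA antibody, filipin, propidium iodide and CellTracker green, and four 20× images were taken per well. MetaXpress segmentation gave per-cell integrated LBPA or filipin intensity, either whole-cell or within LBPA endosomes. Values are Z-scores normalised in AcuityXpress.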

HeLa MZ [2] = assay: as above
In short: as §1

A431 [3] = assay: whole-cell filipin (free cholesterol) integrated intensity, Z-score; higher = more cholesterol staining
In short: as §1

HeLa MZ [4] = assay: as above
In short: as §1

A431 [5] = assay: filipin (cholesterol) integrated intensity within LBPA endosomes, Z-score; higher = more cholesterol in LBPA endosomes
In short: as §1

HeLa MZ [6] = assay: as above
In short: as §1

Row | SMILES | LBPA endosome anti-LBPA integrated intensity (z-score) (A431 [1]) | LBPA endosome anti-LBPA integrated intensity (z-score) (HeLa MZ [2]) | whole-cell filipin (z-score) (A431 [3]) | whole-cell filipin (z-score) (HeLa MZ [4]) | filipin (z-score) (A431 [5]) | filipin (z-score) (HeLa MZ [6])
1 | Cc1ccc(Cl)c(Nc2ccccc2C(=O)O)c1Cl [Meclofenamic acid sodium salt monohydrate] | -0.528 | -0.676 | -0.856 | -0.416 | -0.531 | -0.606
2 | CCC(C)n1ncn(-c2ccc(N3CCN(c4ccc(OCC5COC(Cn6cncn6)(c6ccc(Cl)cc6Cl)O5)cc4)CC3)cc2)c1=O (stereo not drawn) [Itraconazole] | 1.31 | 0.474 | 2.3 | 2.36 | 2.02 | 1.87
3 | CC(C)NCC(O)COc1cccc2[nH]ccc12 (stereo not drawn) [Pindolol] | -0.195 | -0.563 | -0.497 | -0.0997 | -0.329 | -0.129
4 | Cc1ncc(CO)c(CO)c1O [Pyridoxine hydrochloride] | -0.469 | -0.56 | -0.385 | -0.528 | -0.475 | -0.596
5 | CCCCCCCCNC(C)C(O)c1ccc(SC(C)C)cc1 (stereo not drawn) [Suloctidil] | 2.96 | -0.389 | 1.67 | 1.53 | 3.3 | 3.27
6 | CCOC(=O)c1ccc(N)cc1 [Benzocaine] | -0.607 | -1.32 | -0.4 | -0.36 | -0.613 | -0.643
7 | Nc1nc(=O)c2c([nH]1)NC[C@@H](CNc1ccc(C(=O)N[C@@H](CCC(=O)O)C(=O)O)cc1)N2C=O [Folinic acid calcium salt] | -0.476 | -0.265 | -0.437 | -0.13 | -0.451 | -0.42
8 | c1ccc(CC2=NCCN2)cc1 [Tolazoline hydrochloride] | -0.404 | 0.69 | -0.609 | -0.502 | -0.487 | -0.331
9 | Cc1cccc(Nc2ccncc2S(=O)(=O)NC(=O)NC(C)C)c1 [Torsemide] | -0.347 | -0.115 | 0.00281 | 0.228 | -0.452 | -0.394
10 | O=C1C(CC[S+]([O-])c2ccccc2)C(=O)N(c2ccccc2)N1c1ccccc1 (stereo not drawn) [Sulfinpyrazone] | -0.368 | 0.025 | 0.303 | -0.59 | -0.319 | -0.446
11 | CN1CCN(C2=Nc3cc(Cl)ccc3Nc3ccccc32)CC1 [Clozapine] | 1.19 | 2.46 | 0.629 | -0.114 | 0.781 | 1.4
12 | CC(=O)OCC(=O)NCCCOc1cccc(CN2CCCCC2)c1 [Roxatidine Acetate HCl] | -0.585 | -0.0177 | -0.731 | -0.282 | -0.524 | -0.38
13 | CCC(NC(C)C)C(O)c1ccc(O)c(O)c1 (stereo not drawn) [Isoetharine mesylate salt] | -0.174 | 0.0426 | 0.269 | -0.32 | -0.45 | -0.32
14 | CC1(C)O[C@@H]2C[C@H]3[C@@H]4C[C@H](F)C5=CC(=O)C=C[C@]5(C)[C@H]4[C@@H](O)C[C@]3(C)[C@]2(C(=O)CO)O1 [Flunisolide] | -0.32 | -1.26 | -0.035 | -0.18 | -0.256 | -0.365
15 | COc1ccc2c(c1)c(CC(=O)OCC(=O)O)c(C)n2C(=O)c1ccc(Cl)cc1 [Acemetacin] | -0.545 | -0.702 | -1.02 | -0.542 | -0.556 | -0.644
16 | C[C@]12CC[C@@H]3c4ccc(O)cc4CC[C@H]3[C@@H]1CC[C@@H]2O [Estradiol-17 beta] | -0.253 | 0.492 | -0.4 | -1.01 | -0.426 | -0.515
17 | CN1CCC(=C2c3ccccc3C=Cc3ccccc32)CC1 [Cyproheptadine hydrochloride] | 2.41 | 0.629 | 1.01 | -1.18 | 2.25 | 0.976
18 | O=C1OC(CN2CCOCC2)CN1/N=C/c1ccc([N+](=O)[O-])o1 (stereo not drawn) [Furaltadone hydrochloride] | -0.539 | -0.499 | -0.319 | -0.322 | -0.493 | -0.666
19 | CC(=O)OCC(=O)[C@@]1(O)CC[C@H]2[C@@H]3CCC4=CC(=O)CC[C@]4(C)[C@H]3[C@@H](O)C[C@@]21C [Cortisol acetate] | -0.325 | -0.845 | -0.384 | -0.119 | -0.306 | -0.404
20 | CC(=O)OCC(=O)[C@@]1(O)[C@H](C)C[C@H]2[C@@H]3CCC4=CC(=O)C=C[C@]4(C)[C@@]3(F)[C@@H](O)C[C@@]21C [Dexamethasone acetate] | -0.279 | -0.245 | -0.619 | -0.504 | -0.34 | -0.593
21 | CC(C)(C)NC(=O)[C@H]1CC[C@H]2[C@@H]3CC[C@H]4NC(=O)C=C[C@]4(C)[C@H]3CC[C@]12C [Finasteride] | -0.353 | -0.576 | 0.536 | 0.274 | -0.256 | -0.306
22 | CCOCCn1c(N2CCCN(C)CC2)nc2ccccc21 [Emedastine] | -0.464 | 0.747 | -0.629 | -0.502 | -0.536 | -0.461
23 | CCCOc1cc(N)ccc1C(=O)OCCN(CC)CC [Propoxycaine hydrochloride] | 0.303 | 1.24 | 0.398 | 0.62 | -0.0905 | 0.287
24 | CCN(CC)C(C)CN1c2ccccc2Sc2ccccc21 (stereo not drawn) [Ethopropazine hydrochloride] | 3.1 | 5.78 | 2.83 | 2.95 | 2.11 | 1.8

Row | SMILES | LBPA endosome anti-LBPA integrated intensity (z-score) (A431 [1]) | LBPA endosome anti-LBPA integrated intensity (z-score) (HeLa MZ [2]) | whole-cell filipin (z-score) (A431 [3]) | whole-cell filipin (z-score) (HeLa MZ [4]) | filipin (z-score) (A431 [5]) | filipin (z-score) (HeLa MZ [6])
25 | O=C(NCCNCC(O)COc1ccc(O)cc1)N1CCOCC1 (stereo not drawn) [Xamoterol hemifumarate] | -0.337 | -0.849 | -0.403 | -0.263 | -0.407 | -0.533
26 | CC(C)CC(=O)N[C@H](C(=O)N[C@H](C(=O)N[C@@H](CC(C)C)[C@@H](O)CC(=O)N[C@@H](C)C(=O)N[C@@H](CC(C)C)[C@@H](O)CC(=O)O)C(C)C)C(C)C [Pepstatin A] | -0.604 | -1.38 | -0.841 | -0.484 | -0.569 | -0.589
27 | O=c1[nH]cnc2c1ncn2[C@H]1CC[C@@H](CO)O1 [Didanosine] | -0.649 | -1.14 | -1.2 | -0.832 | -0.585 | -0.693
28 | NS(=O)(=O)c1cc2c(cc1C(F)(F)F)NC(Cc1ccccc1)NS2(=O)=O (stereo not drawn) [Bendroflumethiazide] | -0.595 | -0.755 | -0.332 | -0.0234 | -0.529 | -0.486
29 | NCCNCCNCCNCCN [Tetraethylenepentamine pentahydrochloride] | -0.276 | -0.00928 | 0.0109 | 0.146 | -0.392 | -0.197
30 | C=CCc1ccccc1OCC(O)CNC(C)C (stereo not drawn) [Alprenolol hydrochloride] | -0.146 | -0.138 | 0.0188 | 0.141 | -0.22 | -0.133
31 | Cc1c(C)c2c(c(C)c1O)CCC(C)(COc1ccc(CC3SC(=O)NC3=O)cc1)O2 (stereo not drawn) [Troglitazone] | -0.514 | -0.51 | -0.29 | -0.287 | -0.459 | -0.355
32 | CNCCCC12CCC(c3ccccc31)c1ccccc12 [Maprotiline hydrochloride] | 1.93 | 0.295 | 1.09 | 1.4 | 2.92 | 3.38
33 | CNCC(O)c1ccc(O)c(O)c1 (stereo not drawn) [Racepinephrine HCl] | -0.253 | -0.0976 | 0.725 | 0.18 | -0.509 | -0.366
34 | CC(=O)Nc1ccc(OCC(O)CNC(C)C)cc1 (stereo not drawn) [Practolol] | -0.578 | -0.861 | -0.908 | -0.531 | -0.573 | -0.506
35 | COCCOC(=O)C1=C(C)NC(C)=C(C(=O)OC(C)C)C1c1cccc([N+](=O)[O-])c1 (stereo not drawn) [Nimodipine] | -0.345 | 0.468 | 0.0525 | 0.629 | -0.323 | -0.286
36 | CCN(CCCCOC(=O)c1ccc(OC)c(OC)c1)C(C)Cc1ccc(OC)cc1 (stereo not drawn) [Mebeverine hydrochloride] | 2.42 | 2.15 | 1.9 | 1.63 | 2.46 | 2.74
37 | C[n+]1ccccc1/C=N/O [Pralidoxime chloride] | -0.559 | -0.678 | -0.432 | -0.212 | -0.503 | -0.574
38 | C[C@H]1c2cccc(O)c2C(=O)C2=C(O)[C@]3(O)C(=O)C(C(N)=O)=C(O)[C@@H](N(C)C)[C@@H]3[C@@H](O)[C@@H]21 [Doxycycline hydrochloride] | -0.633 | -1.71 | -0.0102 | -0.552 | -0.531 | -0.743
39 | Clc1ccc(CO/N=C(\Cn2ccnc2)c2ccc(Cl)cc2Cl)c(Cl)c1 [Oxiconazole Nitrate] | 0.391 | 1.11 | 1.4 | 1.62 | 0.64 | 0.784
40 | CC(C)NCC(O)COc1ccc(COCCOC(C)C)cc1 (stereo not drawn) [Bisoprolol fumarate] | 0.695 | 0.146 | -0.603 | 0.308 | -0.0123 | -0.0431
41 | CC(C)(C)NCC(O)COc1cccc2c1CC(O)C(O)C2 (stereo not drawn) [Nadolol] | -0.438 | 0.289 | -0.0909 | 0.44 | -0.44 | -0.157
42 | Nc1ccccc1S(N)(=O)=O [2-Aminobenzenesulfonamide] | -0.461 | -0.0157 | -0.474 | -0.217 | -0.417 | -0.589
43 | S=c1[nH]cnc2nc[nH]c12 [Mercaptopurine] | -0.731 | -1.06 | -0.622 | -1.37 | -0.742 | -0.984
44 | CC(=O)Oc1ccccc1C(=O)O [Acetylsalicylic acid] | -0.437 | -1.33 | -0.0786 | -0.536 | -0.409 | -0.51
45 | CC1(C)S[C@@H]2[C@H](NC(=O)[C@H](C(=O)O)c3ccsc3)C(=O)N2[C@H]1C(=O)O [Ticarcillin sodium] | -0.466 | -0.401 | -0.165 | -0.157 | -0.403 | -0.501
46 | Cc1ccsc1/C=C/C1=NCCCN1C [Morantel tartrate] | -0.53 | -0.0789 | -1.09 | -0.906 | -0.593 | -0.756
47 | CNS(=O)(=O)Cc1ccc2[nH]cc(CCN(C)C)c2c1 [Sumatriptan succinate] | -0.406 | 0.265 | -0.574 | -0.339 | -0.423 | -0.484
48 | CCCCC(=O)O[C@H]1CC[C@H]2[C@@H]3CCc4cc(O)ccc4[C@H]3CC[C@]12C [Estradiol Valerate] | -0.347 | -0.788 | 0.103 | 0.191 | -0.224 | -0.226
